# Data as given in ChEMBL document CHEMBL3433997, “St. Jude Leishmania screening dataset” (2016).
# Target: Glucose transporter (Leishmania mexicana) (UniProt O61059)
# Assay: ST_JUDE_LEISH: Cytotoxicity at 2uM final concentration against transgenic Leishmania Mexicana promastigotes LmGT2 that are glucose transport deficient and complemented with the L. Mexicana glucose transporter 2. Activity is measured by DNA content using SYBR green in vitro
# Format: functional
row,Structure (SMILES),inhibition [%]
1,COc1cc(C(=O)NCCCN2CCN(c3cc(Cl)ccc3OC)CC2)ccc1-c1nc2cc(Cl)c(Cl)cc2[nH]1,5.03
2,CCC(=O)Nc1ccc(C(O)CN2CCC3(C=Cc4ccccc4O3)CC2)cc1 (stereo not given),1.63
3,CN1CCC(NCc2cccc(-c3cnc(NCc4ccccc4)nc3)c2)CC1,1
4,O=C(Nc1ccc(-c2nc3ccccc3[nH]2)cc1)c1ccc(-c2cccc([N+](=O)[O-])c2)o1,-3.21
5,Cc1cc(C)n2nc(C(=O)Nc3cc(C(F)(F)F)ccc3N3CCOCC3)nc2n1,3.81
6,CCN1CCN(c2cc(C)c3cc(NC(=O)c4cccc(C(F)(F)F)c4)ccc3n2)CC1,1.11
7,Clc1ccc(C2CCN(CCCOc3ccc4c(c3)CCNCC4)CC2)cc1,75.7
8,N#CCCN1CCN(Cc2cccc(-c3ccc(-c4nc5cc(F)ccc5[nH]4)cc3)c2)CC1,3.71
9,COc1cc2c(cc1CCNCCCCNCCc1cc3c(cc1OC)CCCC3)CCCC2,106
10,COc1ccc(-c2ccc(NC(=O)c3ccc(C#N)cc3)cc2)cc1CNC(C)C,2.38
11,COc1ccc2nccc([C@H](O)CN3CCC(NCc4ccc5c(c4C)OCCO5)CC3)c2n1,69.1
12,COc1ccc2c(c1)ncn2-c1cc(OCc2ccncc2Br)c(C(N)=O)s1,2.35
13,CC(=O)Nc1ccc(OCCCCN(Cc2ccccc2C(F)(F)F)c2ccc(C#N)c(C(F)(F)F)c2)cc1,7.15
14,COc1ccc2ccc(F)c(CC(=O)N3CCOC(CNCc4cccc(-c5ccsc5)n4)C3)c2n1 (stereo not given),4.23
15,S=C(NN=Cc1ccccn1)NC1CC2C=CC1C2 (stereo not given),-1.49
16,CC(C)c1ccc(Nc2nc(NCCc3c[nH]cn3)nc(NCc3ccccc3)n2)cc1,0.61
17,CC(=O)Nc1cccc(C(=O)Nc2cccc(-c3cccc(-c4nc5cc(F)ccc5[nH]4)c3)c2)c1,7.22
18,CCN(CCCNc1nc(=S)[nH]c2cc(OC)c(OC)cc12)c1ccccc1,-4.13
19,COC(=O)C(=O)c1c(-c2ccccc2)c(-c2ccc(OC)c(OC)c2)c2c3cc(OC)c(OC)cc3ccn12,8.49
20,COc1cccc(CNC[C@@H](O)[C@H](Cc2ccccc2)NC(=O)c2cc3c4c(c2)c(C(C)C)cn4CCS(=O)(=O)N3C)c1,8.04

row,Structure (SMILES),inhibition [%]
1,CN1CCN(Cc2ccc(-c3ccc4c(Nc5cc(O)c(Cl)cc5F)ccnc4c3)o2)CC1,4.5
2,O=C(Nc1cccc(-c2ccc(-c3nc4cc(F)ccc4[nH]3)cc2)c1)Nc1ccc(Cl)c(Cl)c1,5.84
3,O=C(Nc1ccc(-c2ccccc2)cc1)Nc1cccc(Cn2ncc(N3CCCNCC3)c(Cl)c2=O)c1,0.04
4,O=C(CC1SC(N2N=C(c3cccs3)CC2c2ccccc2)=NC1=O)Nc1ccc(Cl)cc1 (stereo not given),-0.33
5,CN1CCCN(Cc2cccc(-c3ccc(NC(=O)c4cccc(C#N)c4)cc3)c2)CC1,9.31
6,CC(C)(CNCc1ccc(C(F)(F)F)cc1)c1nc(-c2ccnc(N)n2)c(-c2ccc(Cl)c(O)c2)[nH]1,2.94
7,COc1ccc(C2C(C(=O)Nc3cc(OC)c(OC)c(OC)c3)c3cc(OC)c(OC)cc3C(=O)N2C)cc1 (stereo not given),2.37
8,CC(C)CNC(=O)c1cncc(-c2cccc(CNC3Cc4ccccc4C3)c2)c1,6.4
9,CCCCCCN1CCCN(Cc2ccc(C(=O)Nc3ccc(C)c(F)c3)cc2)CC1,13.7
10,CN1CCN(c2ccnc3cc4c(cc23)N(C(=O)Nc2ccc(-c3ccncc3)c3ccccc23)CC4)CC1,3.35
11,O=C(/C=C/c1ccc(Cl)c(Cl)c1)NCCCCCN1CCC(c2c[nH]c3cc(O)ccc23)CC1,7.41
12,CN(CCCNCc1ccc2ccccc2c1)CCCNCc1ccc2ccccc2c1,3.29
13,CN1C(=C2SC(=Nc3ccc4ncccc4c3)N(Cc3ccccc3)C2=O)Sc2ccc(Cl)cc21,1.06
14,CCCCCN1CCC(NS(=O)(=O)c2cccc(C(=O)Nc3ccc(C(F)(F)F)cc3)c2)C1 (stereo not given),1.9
15,OC(CN(Cc1ccccc1)Cc1ccccc1)Cn1c2ccc(Cl)cc2c2cc(Cl)ccc21 (stereo not given),1.37
16,O=C(Nc1ccc(-c2cccc(-c3nc4ccccc4[nH]3)c2)cc1)Nc1ccc2c(c1)OCO2,0.58
17,COCC(=O)N(Cc1ccccc1-c1cccc(CNCc2ccc3c(c2)OCO3)c1)C1CCN(Cc2ccccc2)CC1,1.77
18,CCNc1cc(C)nc(Nc2ccc(C)cc2)n1,5.86
19,OCCNc1nc(Nc2ccc(Cl)cc2)nc2ccccc12,1.54
20,CCN(CC(C)O)C(=O)c1ccc(-c2cccc(-c3nc4cccc(C)c4[nH]3)c2)cc1 (stereo not given),0.11
